# Source: PubChem BioAssay AID1508600 (Functional Genomics Laboratory (NCATS/FGL), 2020)
# Screen size: about 53,000 sequences; about 3,700 (7%) were called active.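 How the source made its calls: active means gene knockdowns whose robust z-score for IL-1 alpha signal is at least 2 or at most -2, so actives lie on both sides; inactive means the rest.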 Shown is part of a subset that was picked to be rich in actives.
# Assay: Components of the Cytosolic LPS Sensing Pathway: Gene Identification via Genome-wide siRNA Screen;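 further: robust z of the log signal after scaling to non-targeting control siRNA wells of the plate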
# Details: RAW264.7 macrophages, IL-1a HTRF, actives lie on both sides, screened at 100 nM (by protocol), cells primed 5 h with Pam3CSK4 first
# Outline: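 Using IL-1a HTRF as read-out, the screen measured release from RAW264.7 cells after 48h siRNA knockdown (100 nM), 5 h Pam3CSK4 priming and 24 h cytosolic LipidA. Values were expressed relative to negative-control wells as robust z-scores.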
row,Sequence,z-score
1,CCAAUGCAAGUGCUACAGUTT against Zfp277,-2.64 (active)
2,GGAUUAUGGUACCAAGCGCTT against Umps,1.21 (inactive)
3,CCUGUGAGGCCAUUGAUUCTT against Acsbg1,-1.33 (inactive)
4,GGUUCGACUUUCUUUGCCATT against Ola1,-0.614 (inactive)
5,GGAGAAAGCCUUCCAAUUUTT against Kel,-0.273 (inactive)
6,CCAUAUGAGAAGAUGACACTT against Pdcl2,-1.39 (inactive)
7,GGCCUAAAUUGACAAACUUTT against Oga,1.04 (inactive)
8,GGUACCUUCAUCUUGGUGGTT against Olfr699,-0.017 (inactive)
9,CGGCACCAGUGUUCUAUUGTT against Ddi2,1.91 (inactive)
10,GGUAAGAAGACAAACACUCTT against Ly6g6d,0.237 (inactive)
11,CCCUAGAAGAAUCAAGCUCTT against Prune2,-1.35 (inactive)
12,GCUGUUUGACUACAUAAUCTT against Melk,0.275 (inactive)
13,GCACUACAUUGUGGCUGUCTT against Itpr3,-2.57 (active)
14,GGACACUUUCUCAUAUCAUTT against Abca9,2.06 (active)
15,CGUGGCUAAACAAAGAGCUTT against Sass6,-0.841 (inactive)
16,GGUUUGAUUAUACCUAUCATT against Tenm2,-0.337 (inactive)
17,GCUUUUUACAGGAUAUACATT against Zfp644,-0.143 (inactive)
18,GCGUGGAGAACCGUUAAUCTT against Shroom3,0.845 (inactive)
19,GGAAAUCGAGGUUACAAGUTT against Isy1,-2.64 (active)
20,GGCAGAAGCCUAAAACGGUTT against Nudt2,0.00394 (inactive)
21,GCCCUUAAAACAUAACCACTT against Fgf9,0.615 (inactive)
22,GGUUCAAGGCAACACUGUGTT against Ankrd13d,-1.54 (inactive)
23,GGCAGCGAAAGUUUUCAAGTT against Pcdhga12,0.721 (inactive)

row,Sequence,z-score
1,GCUCGAAUGUGUAAAGACGTT against Csnk1e,0.982 (inactive)
2,CCUAACCACUACCUUAUACTT against H2-DMa,2.43 (active)
3,UCUGUGGACCAGGAUUUGGTT against Pcsk1n,-2.8 (active)
4,GCCAAUUAAUGAUUGCUUUTT against Zfp322a,0.945 (inactive)
5,GGGCAAUGGGUGAUCUAAUTT against Phactr1,0.00934 (inactive)
6,GGAUCAACCACAUCAGCUCTT against Hrh2,-0.838 (inactive)
7,GGAGAUCGAUGGAGACUUCTT against Sftpa1,-0.773 (inactive)
8,GGAACCCUUUUCAAAAGAGTT against Bclaf3,0.112 (inactive)
9,GGAUCAAUGGUGUCUUUGUTT against Pdzk1,-2.2 (active)
10,GCAACAAGUCUGGAGACAATT against Pebp1,-0.595 (inactive)
11,GCUGGAAUAUCAUUUCCCATT against Pdpk1,-1.01 (inactive)
12,GCCCGGUCCUUUACUACAUTT against Sdk1,0.595 (inactive)
13,GGUUGAGUUGGAUGACCUUTT against Lsm10,-1.91 (inactive)
14,GGAGAACAGACACAGGGUGTT against Dlgap5,-0.284 (inactive)
15,GGCAAAGAAUUCAAUCGGATT against Atp2b2,-0.235 (inactive)
16,GGAGCUUUGAAGAGACUGGTT against Olfr117,-2.32 (active)
17,GCCCAAACGAAAAAUGGCCTT against Abl1,2.95 (active)
18,GGUAUUUGCUGAACUGUUUTT against Ckmt1,-0.931 (inactive)
19,GCUGCGUCCUAUGAGUUUATT against Drg2,1.72 (inactive)
20,GGAUGGGAAGGUGAUUGUCTT against Gnb5,1 (inactive)
21,GGACUUUGAGGAGAAGGAUTT against Rabep2,-1.34 (inactive)
22,GGGCUAUGUUCGAAGUAAATT against Kbtbd3,-0.848 (inactive)
23,CCAGGAACCUAUUGAAUCUTT against Plpp7,1.15 (inactive)

row,Sequence,z-score
1,GGGAGAGGACGACAUUUACTT against Otx2,0.645 (inactive)
2,GCACGUACCUGAUAGUCCUTT against Daglb,-0.976 (inactive)
3,GGAAGGACAAAGAAAGCCUTT against Fbxw4,-0.286 (inactive)
4,CGCAGUUCAUCGCAUGAUUTT against Arhgef12,0.611 (inactive)
5,GGGUGUAGCAUUGUCACAGTT against Olfr1133,2.32 (active)
6,GGGAGAUUCAUUUUCCCAGTT against Rnf43,0.0663 (inactive)
7,GGACUACCAUCGACCUUCATT against Nek2,1.15 (inactive)
8,GGAUUUUCAUCGUGCUUUGTT against Necab3,1.23 (inactive)
9,CCUGGAAACUAUUUUGAUGTT against Katnal2,0.0379 (inactive)
10,GGAACCAGUAUCCUGACAUTT against Prop1,-0.592 (inactive)
11,GCAAAGGAUCGCUUGAAAATT against Mrpl40,-1.15 (inactive)
12,GGAAUGUUGGAAUCAAUUGTT against Gcm1,2.83 (active)
13,GGACACUAUGACGGAAGUATT against Apoe,-1.13 (inactive)
14,GCUGGGCUUCAACGAUUACTT against Efna4,1.3 (inactive)
15,GGACUAUGUCUUUGACAAATT against Cdyl2,-0.133 (inactive)
16,GGUCAAGCAAGUGUUGGUUTT against Gart,-0.0147 (inactive)
17,GGAUCCUAGCCUUUUAUCATT against Cep70,-1.11 (inactive)
18,GGUGAUUGUUAGAGUUAAATT against Syt4,0.934 (inactive)
19,GGUCACAUUUAAUGUCACATT against Itgam,-0.789 (inactive)
20,GGGUCUACCACAUGUACAUTT against Slc16a6,2.23 (active)
21,GGACUGUGAUUGUUUCAGATT against Mep1a,-0.0817 (inactive)
22,GGUGUUGAGAAGAAAAAUATT against Spz1,1.68 (inactive)
